Pol eta inh: qHTS for Inhibitors of Polymerase Eta; DNA polymerase eta (Homo sapiens), Q9Y253; Potency, µM (titrated, usually from 114 µM), inactives show top-dose activity change, negative = inhibition, usual class: inhibitors; 1.2% of 390,000 active; recombinant Pol eta, fluorescent DNA replication assay; also: % is scaled to controls: 0 for no effect and ±100 for the full control effect
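Fluorescent replication assay: 50 nM final substrate added after a 15 min room-temperature compound preincubation with 10 nM enzyme. Signal taken at 0 min and again at 10 min.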
FEN1 inh: qHTS Assay for the Inhibitors of Human Flap endonuclease 1 (FEN1); AID 588795, 2011; Recombinant FEN1 flap cleavage, fluorescence, 15 min; 0.35% of 390,000 active; P39748; Potency, µM (top dose mostly 114 µM), for the others: at the top dose activity change, negative = inhibition, hits mostly inhibitors; also: % is scaled to controls: 0 for no effect and ±100 for the full control effect; nearly all actives have a fitted effect of over 65% in size
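In this screen, 50 nM flap DNA substrate was added to 10 nM FEN1 pretreated with compound for 15 min at room temperature; cleavage was followed with reads at 0 and 15 min, and Hill fitting gave concentration–response parameters.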
POLI inh: qHTS for Inhibitors of Polymerase Iota; DNA polymerase iota (Homo sapiens), Q9UNA4; 1% of 390,000 active; Potency, µM (doses to about 115 µM), for the others: at the highest dose activity, negative = inhibition, actives largely listed as inhibitors; Pol iota fluorescent replication assay, 10 min
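Fluorescent replication assay read twice, at 0 min and 10 min after adding 50 nM (final) substrate. Enzyme (10 nM) and compounds were first incubated 15 min at room temperature; enzyme-free buffer wells were negative controls.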
POLK inh: qHTS for Inhibitors of Polymerase Kappa; DNA polymerase kappa (Homo sapiens), Q9UBT6; 0.53% of 400,000 active; purified Pol kappa, fluorescent DNA synthesis assay, 10 min; AID 588579, 2011; Potency, µM (top dose mostly 107 µM), for the others: at the top dose activity, negative = inhibition, usual class: inhibitors; also: % is scaled to controls: 0 for no effect and ±100 for the full control effect
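Fluorescent qHTS in 1536-well format: enzyme (10 nM) and compound sat 15 min at room temperature before 50 nM substrate (final) was added. Signal taken at 0 and 10 min; no-enzyme buffer wells were negative controls.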
WRN helicase inh: qHTS for Inhibitors of WRN Helicase; WRN helicase unwinding, fluorescent forked duplex, kinetic; Potency, µM (doses to about 114 µM), inactives show top-dose activity change, negative = inhibition, usual class: inhibitors; 0.46% of 360,000 active; AID 651768, 2012; also: % is scaled to controls: 0 for no effect and ±100 for the full control effect; nearly all actives have a fitted effect of over 55% in size
Target sequence (Q14191 whole entry, looked up): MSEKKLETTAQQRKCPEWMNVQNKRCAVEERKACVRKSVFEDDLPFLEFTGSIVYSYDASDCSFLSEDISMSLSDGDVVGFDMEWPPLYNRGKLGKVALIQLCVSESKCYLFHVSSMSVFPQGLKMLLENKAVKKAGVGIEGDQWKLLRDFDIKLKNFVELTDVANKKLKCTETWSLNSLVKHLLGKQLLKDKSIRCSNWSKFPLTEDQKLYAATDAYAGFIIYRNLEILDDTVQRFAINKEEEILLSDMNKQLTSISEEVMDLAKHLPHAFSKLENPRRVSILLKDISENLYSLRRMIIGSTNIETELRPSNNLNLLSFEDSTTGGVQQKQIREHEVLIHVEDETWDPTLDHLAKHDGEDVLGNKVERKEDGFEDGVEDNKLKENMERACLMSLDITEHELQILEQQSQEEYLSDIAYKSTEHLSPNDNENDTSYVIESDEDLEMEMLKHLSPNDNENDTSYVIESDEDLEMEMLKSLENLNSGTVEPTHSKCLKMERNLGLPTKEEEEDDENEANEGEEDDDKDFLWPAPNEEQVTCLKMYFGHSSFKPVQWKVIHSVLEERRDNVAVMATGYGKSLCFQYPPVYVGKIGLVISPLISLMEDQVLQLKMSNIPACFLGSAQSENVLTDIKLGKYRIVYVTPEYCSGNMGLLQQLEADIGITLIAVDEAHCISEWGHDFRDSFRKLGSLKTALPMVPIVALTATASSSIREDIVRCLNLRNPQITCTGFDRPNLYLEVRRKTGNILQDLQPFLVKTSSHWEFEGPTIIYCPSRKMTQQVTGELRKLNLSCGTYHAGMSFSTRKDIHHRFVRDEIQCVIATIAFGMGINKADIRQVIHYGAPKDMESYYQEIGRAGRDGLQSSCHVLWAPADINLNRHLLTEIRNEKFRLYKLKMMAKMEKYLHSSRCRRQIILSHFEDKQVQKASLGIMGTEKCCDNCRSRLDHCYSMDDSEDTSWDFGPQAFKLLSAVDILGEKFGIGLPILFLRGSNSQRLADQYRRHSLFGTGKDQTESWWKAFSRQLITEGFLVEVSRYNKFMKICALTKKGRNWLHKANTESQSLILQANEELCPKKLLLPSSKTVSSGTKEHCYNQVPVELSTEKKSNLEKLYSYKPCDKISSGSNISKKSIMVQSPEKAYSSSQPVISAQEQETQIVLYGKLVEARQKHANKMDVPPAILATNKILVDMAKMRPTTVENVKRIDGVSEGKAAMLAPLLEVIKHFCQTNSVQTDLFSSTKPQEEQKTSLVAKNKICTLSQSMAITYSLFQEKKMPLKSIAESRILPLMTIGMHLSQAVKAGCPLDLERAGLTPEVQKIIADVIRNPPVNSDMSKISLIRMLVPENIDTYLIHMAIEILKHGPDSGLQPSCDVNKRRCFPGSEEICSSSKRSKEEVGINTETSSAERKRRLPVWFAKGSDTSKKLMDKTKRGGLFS
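Kinetic red-fluorescence monitoring (525/598 nm) tracks WRN helicase activity after 100 nM fluorophore-quencher forked duplex and 2 mM ATP are added to 20 nM enzyme pretreated 15 min at room temperature with compound.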
Pol beta inh: qHTS Assay for Inhibitors of DNA Polymerase Beta. 1.3% of 340,000 active. P06746. Potency, µM (titrated, usually from 114 µM), for the others: top-dose activity change, negative = inhibition, usual class: inhibitors. Pol beta primer extension/strand displacement, fluorescence kinetic; also: % is scaled to controls: 0 for no effect and ±100 for the full control effect
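Curves were derived by four-parameter Hill fits of normalized qHTS data. The kinetic fluorescent primer-extension read was taken at 0 and 10 min after 50 nM substrate, following a 15 min room-temperature preincubation of 10 nM enzyme with compounds.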
* marks the source's active call; other numbers are inactive results; [ ] = dose if it differs, or a comment. Most compounds without a hit are left out; they make up all but 2.4% or so of the library. Calls follow the shape of the dose curve; as a rule, active = well fitted curve in the direction sought with a large enough effect; inconclusive = small, poorly fitted or top-dose-only effect, or another doubt; inactive = no such curve, though single readings can be large; an effect the other way counts as inactive or inconclusive. Potency is read from the fitted curve at half-maximal effect.

O=c1cc(-c2ccccc2)oc2cc(O)ccc12 was read as Pol eta inh -2%, FEN1 inh 5%, POLI inh -8%, POLK inh -4% and WRN helicase inh -6%.
Screening CC(C)c1ccc(C(=O)C[N+]2(C)CCOCC2)cc1 returned FEN1 inh -1%, POLI inh 32% and POLK inh 18%.
Screening O=C(O)C(O)c1ccco1 (centres undefined) returned Pol eta inh 3.5µM*, FEN1 inh inconclusive, POLI inh inconclusive, POLK inh 20µM*, WRN helicase inh 50µM* and Pol beta inh 2.2µM*.
Screening Cc1cc(C)c2c(=O)c3c(oc2c1)C(=O)N(Cc1ccc(F)cc1)C3c1cccc(O)c1 (centres undefined) returned FEN1 inh -15%, POLI inh 3%, POLK inh -3% and Pol beta inh -21%.
O=S(=O)(c1ccc(NC(=S)N/N=C/c2ccc(O)c(O)c2)cc1)N1CCOCC1 was read as Pol eta inh -3%, FEN1 inh 0%, POLI inh 20µM*, POLK inh inconclusive, WRN helicase inh -27% and Pol beta inh -27%.
`O=C(O)/C(=C\c1cccc(F)c1)c1ccc(S(=O)(=O)N2CCCCC2)s1` gave Pol eta inh inconclusive, FEN1 inh 1%, POLI inh inconclusive, POLK inh -20%, WRN helicase inh inconclusive and Pol beta inh 22µM*.
Screening CCN1C(=O)c2cccc3c(Cl)ccc(c23)C1=O returned Pol eta inh 3%, FEN1 inh -1%, POLI inh 109%, POLK inh 5%, WRN helicase inh -4% and Pol beta inh 12%.
For O=[N+]([O-])c1c(NCCO)cc(N2CCCCCC2)c2nonc12 the results were Pol eta inh -12%, FEN1 inh -16%, POLI inh 48%, POLK inh -6%, WRN helicase inh 6% and Pol beta inh inconclusive.
For COc1cccc2c(N/N=C/c3ccccc3)cc(C)nc12 the results were Pol eta inh 0%, FEN1 inh -20%, POLI inh -10%, POLK inh 0%, WRN helicase inh 0% and Pol beta inh 13%.
For O=C(O)c1ccc(Cl)c(NC(=S)NC(=O)c2cccc(COc3ccccc3)c2)c1 the results were Pol eta inh 45µM*, FEN1 inh -25%, POLI inh 78%, POLK inh 5%, WRN helicase inh -15%[11.6 µM] and Pol beta inh 25µM*.
`COc1cc(C(Nc2ccccn2)c2ccc3ccc(C)nc3c2O)cc(OC)c1O` (centres undefined) gave Pol eta inh -17%, FEN1 inh -20%, POLI inh 12%, POLK inh -15%, WRN helicase inh 32µM* and Pol beta inh 6%.
Cc1ccc2c(CC(=O)OCc3cc(=O)n4c(n3)sc3ccccc34)coc2c1 was read as Pol eta inh 10µM*, FEN1 inh -3%, POLI inh inconclusive, POLK inh inconclusive, WRN helicase inh inconclusive and Pol beta inh 10µM*.
`CC(Oc1ccc2c(c1)oc(=O)c1ccccc12)C(=O)NC(Cc1c[nH]c2ccc(O)cc12)C(=O)O` (centres undefined) gave Pol eta inh inconclusive, FEN1 inh -19%, POLI inh -23%, POLK inh -7%, WRN helicase inh -6% and Pol beta inh inconclusive.
Screening CCc1cccc(CC)c1NC(=O)CCS(=O)(=O)c1ccc(Br)s1 returned Pol eta inh -12%, FEN1 inh 6%, POLI inh 2%, POLK inh -4% and Pol beta inh 20µM*.
`O=C(Nc1cc(Cl)cc(Cl)c1)c1coc(=O)c(Br)c1` gave Pol eta inh inconclusive, FEN1 inh inconclusive, POLI inh 28µM*, POLK inh 79µM*, WRN helicase inh inconclusive and Pol beta inh 28µM*.
Screening Cc1ccn2c(=O)c(C(=O)NCCc3ccccc3)c(O)nc2c1 returned Pol eta inh -15%, FEN1 inh 12%, POLI inh -5%, POLK inh 7% and Pol beta inh inconclusive.
For O=C(Nc1nc2ccccc2s1)c1cc(-c2ccco2)nc2ccccc12 the results were Pol eta inh inconclusive, FEN1 inh 9%, POLI inh inconclusive, POLK inh -5%, WRN helicase inh 50µM* and Pol beta inh 0%.
`CCCC12CN3CC(CCC)(CN(C1)C3c1c(C)[nH]c(=O)[nH]c1=O)C2=O` (centres undefined) gave Pol eta inh -15%, FEN1 inh 0%, POLI inh 36%, POLK inh 1% and Pol beta inh 23%.
Screening CCNc1ccc(Br)cc(C(=O)/C=C/c2c(Cl)cccc2Cl)c1=O returned Pol eta inh 18µM*, FEN1 inh inconclusive, POLI inh 4.5µM*, POLK inh inconclusive, WRN helicase inh inconclusive and Pol beta inh 8.9µM*.
Screening COc1cccc(CNc2nc3ccccc3c3nc(-c4cccc(C)c4)nn23)c1 returned Pol eta inh -10%, FEN1 inh -16%, POLI inh 11%, POLK inh -2% and Pol beta inh 27%.
Screening O=C(CN1C(=O)N/C(=C\c2ccccc2OCc2ccc(C(=O)O)cc2)C1=O)Nc1ccc(F)cc1 returned Pol eta inh -13%, FEN1 inh -28%, POLI inh inconclusive, POLK inh inconclusive, WRN helicase inh -19% and Pol beta inh 79µM*.
For Cc1[nH]n(-c2ccccc2)c(=O)c1CCO the results were Pol eta inh 2%, FEN1 inh 12%, POLI inh 1%, POLK inh -14%, WRN helicase inh -2% and Pol beta inh 12%.
COc1cc(/C=C2\SC(=O)N(Cc3ccc(Cl)cc3)C2=O)cc([N+](=O)[O-])c1O was read as Pol eta inh 79µM*, FEN1 inh inconclusive, POLI inh inconclusive, POLK inh -18%, WRN helicase inh -6%[11.6 µM] and Pol beta inh 8%.
`c1cc2c3c(c1)CCC[N+]3(C1CCCCC1)CCC2` gave FEN1 inh -1%, POLI inh 27% and POLK inh -14%.
CC(C)Sc1oc(-c2ccco2)nc1S(=O)(=O)c1ccc(F)cc1 was read as Pol eta inh 71µM*, FEN1 inh -18%, POLI inh inconclusive, POLK inh inconclusive, WRN helicase inh inconclusive and Pol beta inh 28µM*.

Screening data as filed in PubChem.
